Results filed as inconclusive are left out. Activity calls are given as the source filed them. Unless noted, the call rests on the fitted dose curve; in most records, active means well fitted curve in the direction sought with a large enough effect in the repeat runs; inconclusive means weak or mixed curves; inactive means no such curve, though single readings can be large; an effect the other way counts as inactive or inconclusive.
What was measured:
[1] = biological target: Thyrotropin receptor (Homo sapiens) (UniProt P16473); assay: qHTS assay to identify small molecule antagonists of the thyroid stimulating hormone receptor (TSHR) signaling pathway (AID 1259385; calls by dose curve; further: nearly all actives have a fitted effect of over 20% in size)
Procedure, shortened: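 TSHR-HEK293 cells were plated and held 18 h at 37C/5% CO2, then given compound plus Ro20-1724 and stimulated with TSH at 1.5 ng/mL final. After 30 min at room temperature, cAMP was detected with cAMP-d2/anti-cAMP-cryptate (1 h) by fluorescence.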

[2] = qHTS assay to identify small molecule agonists of the estrogen receptor alpha (ER-alpha) signaling pathway in the presence of an antagonist - cell viability counter screen (AID 1259386);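 further: series mostly up to about 92 µM; cells exposed to compounds for 22 h at 37 °C before the viability read; nearly all actives have a fitted effect of over 30% in size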
Procedure, shortened: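 Cell viability in VM7Luc4E2 cells (endogenous full-length ER-alpha) measured by CellTiter-Fluor fluorescence in the same wells as the luciferase screen. Cells pre-cultured 5 days in charcoal-stripped serum, then treated 22 h with compounds at 15 concentrations plus 10.0nM ICI-182,780.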

[3] = biological target: Progesterone receptor (Homo sapiens) (UniProt P06401); assay: qHTS assay to identify small molecule agonists of the progesterone receptor (PR) signaling pathway (AID 1346784; calls by dose curve; further: nearly all actives have a fitted effect of over 30% in size; further: potency means the concentration at half of the fitted maximal effect)
Procedure, shortened: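 PR-UAS-bla HEK 293T cells (beta-lactamase reporter under UAS) in 2% charcoal-stripped FBS, dosed with 23 nL compound after 6 hr, incubated 16hr at 37C. LiveBLAzer B/G FRET substrate added, fluorescence read after 2 hours.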

[4] = biological target: Progesterone receptor (Homo sapiens) (UniProt P06401); assay: qHTS assay to identify small molecule antagonists of the progesterone receptor (PR) signaling pathway (AID 1346795; active means well fitted inhibition curve with a large enough effect in the signal ratio in the repeat runs, not every such curve was filed as active; the % refers to the signal ratio)
Procedure, shortened: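 PR-UAS-bla HEK293T cells with beta-lactamase reporter under UAS control, in 2% charcoal-stripped FBS, treated with compounds plus 1 nM promegestone (R5020, final) for 16 hr at 37C. Read-out: FRET beta-lactamase substrate fluorescence after 2 hr at room temperature.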

[5] = qHTS assay to identify small molecule antagonists of the progesterone receptor (PR) signaling pathway - cell viability counter screen (AID 1346798); further: series mostly up to about 92 µM; nearly all actives have a fitted effect of over 50% in size
Procedure, shortened: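 PR-UAS-bla HEK293T cells, 3,000/well in 2% charcoal-stripped FBS medium, dosed with compounds plus R5020 agonist and incubated 16 h at 37C. Viability then measured in the same wells by CellTiter-Glo luminescence after 30 min at RT.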

[6] = qHTS assay to identify small molecule agonists of the progesterone receptor (PR) signaling pathway - cell viability counter screen (AID 1346799; calls by dose curve; further: nearly all actives have a fitted effect of over 45% in size; further: potency means the concentration at half of the fitted maximal effect)
Procedure, shortened: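 Counter screen in the PR-UAS-bla HEK293T wells (2% charcoal-stripped FBS, 16 h compound exposure at 37 C) after the bla read. CellTiter-Glo added, 30 min at room temperature, luminescence read as cell viability.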

[7] = qHTS assay to identify small molecule antagonists of the TGF-beta/Smad signaling pathway - cell viability counter screen (AID 1346824); further: nearly all actives have a fitted effect of over 50% in size
Procedure, shortened: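 SBE-bla HEK 293T cells were plated overnight at 37 C, then given compounds in DMSO plus TGF-beta1 (added as 0.25 ng/mL solution) for 5 hr. After the bla read, CellTiter-Glo was added to the same wells and luminescence read after 30 min at room temperature.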

[8] = qHTS assay to identify small molecule agonists of the TGF-beta/Smad signaling pathway - cell viability counter screen (AID 1346829); further: top concentration of the series differs between compounds; nearly all actives have a fitted effect of over 45% in size
Procedure, shortened: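 Compound-treated SBE-bla HEK 293T cells (5 hr, 37 C) were assessed for viability with CellTiter-Glo in parallel with the reporter read.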

[9] = qHTS assay to identify small molecule agonists of the TGF-beta/Smad signaling pathway (AID 1346859; active means well fitted activation curve with a large enough effect in the signal ratio in the repeat runs, not every such curve was filed as active; the % refers to the signal ratio; further: series mostly up to about 77 µM)
Procedure, shortened: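 SBE-bla HEK293T cells plated overnight, then compound exposure for 5 h at 37 C. Beta-lactamase reporter read with LiveBLAzer B/G FRET substrate after 2 h at room temperature, fluorescence at 405 nm excitation, 460/530 nm emission.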

[10] = biological target: Thyrotropin-releasing hormone receptor (Homo sapiens) (UniProt P34981); assay: qHTS assay to identify small molecule agonists of the thyrotropin-releasing hormone receptor (TRHR) signaling pathway (AID 1346891; calls by dose curve; further: series mostly up to about 58 µM)
Procedure, shortened: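 HEK293 cells expressing TRHR plated 18 h at 37 C/5% CO2, calcium dye-loaded 2 h at 37 C, then compound added (agonist mode); kinetic calcium fluorescence read 3 min at 1 s intervals; 15 concentrations in triplicate.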

[11] = Caspase-3/7 induction in HepG2 cells by small molecules, qHTS assay (AID 1346978); further: nearly all actives have a fitted effect of over 15% in size
Procedure, shortened: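 Wild-type HepG2 cells (2,000/well) were settled 5 h at 37 C, 5% CO2, then exposed to compounds in DMSO for 17 h. Caspase-3/7 activity was read by luminescence 30 min after adding Caspase-Glo 3/7 reagent at room temperature.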

[12] = Caspase-3/7 induction in CHO-K1 cells by small molecules, qHTS cell viability counter screen (AID 1346979); further: nearly all actives have a fitted effect of over 35% in size
Procedure, shortened: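 Wild-type CHO-K1 cells (1,500/well) treated with compound after 5 h plating; after 16 h at 37C, viability read as CellTiter-Fluor fluorescence following 1 h reagent incubation, in the same wells as the caspase read.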

[13] = Caspase-3/7 induction in CHO-K1 cells by small molecules, qHTS assay (AID 1346980); further: nearly all actives have a fitted effect of over 15% in size
Procedure, shortened: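 Wild-type cells were seeded at 1,500 per well and settled 5 hr at 37 C, 5% CO2, then exposed to DMSO-dissolved compounds for 17 hr. Caspase-Glo 3/7 reagent was added, and luminescence was read after 30min at room temperature.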

[14] = Caspase-3/7 induction in HepG2 cells by small molecules, qHTS cell viability counter screen (AID 1346981); further: series mostly up to about 92 µM; nearly all actives have a fitted effect of over 30% in size
Procedure, shortened: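 Wild-type HepG2 cells, 2,000/well, settled 5 hr at 37 C, 5% CO2 before compound addition. Viability read by CellTiter-Fluor fluorescence, reagent added after 16 hr compound exposure, then 1 hr at 37C, in the same wells as the caspase read.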

[15] = biological target: Nuclear receptor subfamily 1 group I member 2 (Homo sapiens) (UniProt O75469); assay: Human pregnane X receptor (PXR) small molecule agonists, qHTS assay (AID 1346982); further: nearly all actives have a fitted effect of over 35% in size; further: potency means the concentration at half of the fitted maximal effect
Procedure, shortened: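 PXR-Luc HepG2 reporter cells (CYP3A4-driven luciferase) in 5% charcoal-stripped FBS medium, plated 5 h before compound addition, then treated 24 h at 37C. Luciferase read by ONE-Glo luminescence after 30 min at room temperature.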

[16] = Human pregnane X receptor (PXR) small molecule agonists, qHTS cell viability counter screen (AID 1346977); further: nearly all actives have a fitted effect of over 50% in size
Procedure, shortened: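 PXR-Luc HepG2 cells (2,000/well, 5% charcoal-stripped FBS) preincubated 5 hr, then exposed to compounds 24 hr at 37 C. Viability read in the same wells by CellTiter-Fluor fluorescence, reagent added at 23 hr, 1 hr incubation.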

[17] = biological target: Thyrotropin-releasing hormone receptor (Homo sapiens) (UniProt P34981); assay: qHTS assay to identify small molecule antagonists of the thyrotropin-releasing hormone receptor (TRHR) signaling pathway (AID 1346877; active means well fitted inhibition curve with a large enough effect in the repeat runs, not every such curve was filed as active; further: series mostly up to about 51 µM)
Procedure, shortened: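 TRHR-expressing HEK293 cells loaded with calcium dye for 2 h at 37 C; compounds pre-incubated 5 min at room temperature before TRH challenge at 1 nM final. Intracellular calcium fluorescence read kinetically for 3 min; 15 concentrations in triplicate.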

[18] = biological target: Nuclear receptor subfamily 1 group I member 2 (Rattus norvegicus) (UniProt Q9R1A7); assay: Rat pregnane X receptor (rPXR) activation by small molecules, qHTS assay (AID 1346983); conditions: rPXR luciferase reporter cells, One-Glo luminescence, 24 h; max activation: active compounds read high; further: potency means the concentration at half of the fitted maximal effect; nearly all actives have a fitted effect of over 20% in size
Procedure, shortened: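 Cell-based rPXR luciferase reporter assay, 2,000 cells per well, rested 5hr at 37 C before compound addition in DMSO, then 24 hr at 37 C. One-Glo reagent was added and luminescence read after 30 min at room temperature.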

[19] = biological target: Nuclear receptor subfamily 1 group I member 2 (Homo sapiens) (UniProt O75469); assay: CYP3A4 induction through human pregnane X receptor (PXR) by small molecules, qHTS assay (AID 1346984); further: nearly all actives have a fitted effect of over 40% in size
Procedure, shortened: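 DPX-2 HepG2 cells carrying a PXR response element and CYP3A4-promoter luciferase construct, treated with compounds 24 hr at 37C. Then P450-Glo CYP3A4 Luciferin-IPA substrate (3uM final) for 3 hr at 37C, One-Glo added, luminescence read.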

[20] = biological target: Nuclear receptor subfamily 1 group I member 2 (Homo sapiens) (UniProt O75469); assay: Human pregnane X receptor (PXR) activation by small molecules, qHTS assay (AID 1346985); further: nearly all actives have a fitted effect of over 40% in size
Procedure, shortened: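 DPX-2 cells (HepG2 co-transfected with a PXR response element and a CYP3A4-promoter luciferase construct) were seeded at 2,000 per well, rested 5 hr at 37C, then exposed to DMSO-dissolved compounds for 24 hr. Activation was read as luciferase luminescence.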

Measured: Potency

Thyrotropin-releasing hormone receptor (Homo sapiens), sequence (P34981 whole entry, looked up): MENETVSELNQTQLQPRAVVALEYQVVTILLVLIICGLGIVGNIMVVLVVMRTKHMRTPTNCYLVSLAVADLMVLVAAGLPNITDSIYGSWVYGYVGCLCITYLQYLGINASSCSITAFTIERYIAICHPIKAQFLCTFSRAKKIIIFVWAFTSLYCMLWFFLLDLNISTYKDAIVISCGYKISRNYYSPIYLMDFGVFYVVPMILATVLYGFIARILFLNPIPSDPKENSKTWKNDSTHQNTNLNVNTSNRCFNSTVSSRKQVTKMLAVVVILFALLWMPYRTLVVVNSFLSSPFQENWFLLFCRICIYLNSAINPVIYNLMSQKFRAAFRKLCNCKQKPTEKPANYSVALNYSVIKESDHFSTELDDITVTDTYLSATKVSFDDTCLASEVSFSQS
Nuclear receptor subfamily 1 group I member 2 (Homo sapiens), sequence (O75469 whole entry, looked up): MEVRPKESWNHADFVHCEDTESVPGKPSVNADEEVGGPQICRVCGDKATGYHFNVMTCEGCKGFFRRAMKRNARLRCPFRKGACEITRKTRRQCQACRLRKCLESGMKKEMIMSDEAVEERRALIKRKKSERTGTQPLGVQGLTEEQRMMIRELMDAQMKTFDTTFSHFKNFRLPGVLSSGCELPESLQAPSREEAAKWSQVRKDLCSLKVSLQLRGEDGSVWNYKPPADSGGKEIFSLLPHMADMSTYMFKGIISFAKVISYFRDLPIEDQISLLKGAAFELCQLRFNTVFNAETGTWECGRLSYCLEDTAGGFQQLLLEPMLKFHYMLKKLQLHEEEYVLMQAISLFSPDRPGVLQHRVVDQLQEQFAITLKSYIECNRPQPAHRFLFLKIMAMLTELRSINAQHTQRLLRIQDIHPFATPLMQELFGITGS
Thyrotropin receptor (Homo sapiens), sequence (P16473 whole entry, looked up): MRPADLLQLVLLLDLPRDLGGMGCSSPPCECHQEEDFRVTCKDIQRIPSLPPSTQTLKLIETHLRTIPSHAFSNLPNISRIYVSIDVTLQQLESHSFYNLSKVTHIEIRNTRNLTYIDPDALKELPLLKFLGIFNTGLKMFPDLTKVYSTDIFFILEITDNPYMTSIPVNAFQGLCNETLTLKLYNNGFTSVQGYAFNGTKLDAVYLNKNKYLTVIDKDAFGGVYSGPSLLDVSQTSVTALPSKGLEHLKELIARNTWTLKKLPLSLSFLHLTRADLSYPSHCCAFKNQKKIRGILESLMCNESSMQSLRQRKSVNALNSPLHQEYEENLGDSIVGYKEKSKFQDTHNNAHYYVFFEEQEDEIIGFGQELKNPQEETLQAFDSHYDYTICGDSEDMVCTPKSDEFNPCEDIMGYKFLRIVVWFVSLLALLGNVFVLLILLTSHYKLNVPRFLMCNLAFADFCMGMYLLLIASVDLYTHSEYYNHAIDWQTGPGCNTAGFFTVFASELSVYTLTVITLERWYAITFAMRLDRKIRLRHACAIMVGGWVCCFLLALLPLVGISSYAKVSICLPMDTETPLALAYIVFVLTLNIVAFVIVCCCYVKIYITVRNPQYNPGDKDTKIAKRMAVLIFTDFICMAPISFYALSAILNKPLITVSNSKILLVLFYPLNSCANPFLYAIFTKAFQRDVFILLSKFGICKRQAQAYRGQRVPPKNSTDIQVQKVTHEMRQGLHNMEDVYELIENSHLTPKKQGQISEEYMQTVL
Progesterone receptor (Homo sapiens), sequence (P06401 whole entry, looked up): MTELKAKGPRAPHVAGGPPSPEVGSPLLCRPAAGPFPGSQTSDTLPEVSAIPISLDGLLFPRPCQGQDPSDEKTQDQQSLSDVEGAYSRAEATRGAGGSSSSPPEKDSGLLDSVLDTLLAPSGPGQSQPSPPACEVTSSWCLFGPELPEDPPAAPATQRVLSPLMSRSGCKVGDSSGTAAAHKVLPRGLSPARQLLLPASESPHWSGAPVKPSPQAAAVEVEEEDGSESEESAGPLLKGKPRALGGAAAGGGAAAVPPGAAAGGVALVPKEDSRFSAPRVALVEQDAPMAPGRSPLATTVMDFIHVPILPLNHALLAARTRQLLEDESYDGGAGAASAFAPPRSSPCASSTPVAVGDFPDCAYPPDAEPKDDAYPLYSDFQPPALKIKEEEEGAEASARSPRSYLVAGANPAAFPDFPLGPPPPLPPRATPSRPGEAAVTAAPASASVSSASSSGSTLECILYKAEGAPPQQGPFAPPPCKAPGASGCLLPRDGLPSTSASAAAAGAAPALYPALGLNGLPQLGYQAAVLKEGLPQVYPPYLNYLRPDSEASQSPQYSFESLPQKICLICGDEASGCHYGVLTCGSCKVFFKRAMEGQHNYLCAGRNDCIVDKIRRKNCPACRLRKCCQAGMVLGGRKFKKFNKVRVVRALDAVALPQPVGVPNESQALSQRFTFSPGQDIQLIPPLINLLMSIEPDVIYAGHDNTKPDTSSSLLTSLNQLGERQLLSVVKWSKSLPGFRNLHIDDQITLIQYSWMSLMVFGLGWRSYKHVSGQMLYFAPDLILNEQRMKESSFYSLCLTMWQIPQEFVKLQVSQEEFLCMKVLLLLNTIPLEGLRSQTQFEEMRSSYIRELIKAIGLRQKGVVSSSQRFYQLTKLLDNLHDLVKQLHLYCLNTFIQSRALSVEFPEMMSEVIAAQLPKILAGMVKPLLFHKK
Nuclear receptor subfamily 1 group I member 2 (Rattus norvegicus), sequence (Q9R1A7 whole entry, looked up): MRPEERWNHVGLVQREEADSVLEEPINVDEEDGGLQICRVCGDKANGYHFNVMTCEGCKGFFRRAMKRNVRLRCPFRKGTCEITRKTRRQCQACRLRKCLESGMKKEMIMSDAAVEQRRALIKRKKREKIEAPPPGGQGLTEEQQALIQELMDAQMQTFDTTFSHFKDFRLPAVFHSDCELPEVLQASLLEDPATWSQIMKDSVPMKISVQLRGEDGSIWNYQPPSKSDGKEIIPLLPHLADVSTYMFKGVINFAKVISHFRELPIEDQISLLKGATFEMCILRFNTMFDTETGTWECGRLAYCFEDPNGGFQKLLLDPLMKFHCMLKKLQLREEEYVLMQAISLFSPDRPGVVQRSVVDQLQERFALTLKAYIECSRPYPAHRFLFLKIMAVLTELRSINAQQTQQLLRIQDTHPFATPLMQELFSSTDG

OCC(CO)(CO)COCC(CO)(CO)CO
inactive: [1] | [2] | [3] | [4] | [5] | [6] | [7] | [8] | [9] | [10] | [11] | [12] | [13] | [14] | [15]

O=C(O)c1ccccc1S
inactive: [1] | [2] | [3] | [4] | [5] | [6] | [7] | [8] | [9] | [16] | [11] | [12] | [13] | [14] | [15]

CCC(=O)c1cccc(Cl)c1
inactive: [1] | [2] | [4] | [5] | [7] | [8] | [9] | [10] | [16] | [11] | [12] | [13] | [14] | [15]
active: [3] 1.97 µM

C=CC(=O)N1CCOCC1
inactive: [1] | [2] | [3] | [4] | [6] | [7] | [8] | [9] | [10] | [16] | [11] | [12] | [13] | [15]

CCN1CCCC1CNC(=O)c1cc(S(N)(=O)=O)ccc1OC (configuration not stated)
inactive: [1] | [2] | [3] | [7] | [8] | [9] | [17] | [10] | [16] | [11] | [13]

COc1ccc2cc(C=O)ccc2c1
inactive: [1] | [2] | [3] | [5] | [6] | [7] | [8] | [9] | [17] | [10] | [11] | [13] | [14] | [15]

CC(C)c1ccc2oc3nc(N)c(C(=O)O)cc3c(=O)c2c1
active: [15] 0.335 µM | [18] 4.47 µM
inactive: [1] | [2] | [3] | [4] | [5] | [6] | [7] | [8] | [17] | [10] | [11] | [12] | [14] | [19] | [20]

CC(C)=CC(=O)O
inactive: [1] | [2] | [3] | [4] | [5] | [6] | [7] | [9] | [17] | [10] | [16] | [11] | [13] | [14] | [15]

CCCC(C)C(=O)O (configuration not stated)
inactive: [1] | [2] | [3] | [4] | [7] | [8] | [9] | [17] | [10] | [16] | [11] | [12] | [13] | [14] | [15]
active: [6] 18.5 µM

From PubChem BioAssay (Tox21)
